In PubChem BioAssay AID488905 (Broad Institute, 2010):
Potency and affinity values are given separately. Results filed as inconclusive are left out. A number with no mark means an inactive call.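 The calls were made as follows: active = growth inhibition lowering dye signal, with fitted half-maximal dose at most ten times the top valid dose; inconclusive = flat curve inhibiting 30 to 70 percent, or unreliable fit; inactive = the rest, including effects in the opposite direction.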

Experiment: growth inhibition of azole-resistant C. albicans, dose response, CaCi-8 strain, Alamar Blue, dry powder, set 3 (AID 488905)
Conditions: C. albicans CaCi-8 + fluconazole, 48 h; series mostly up to 26 µM; activity change, negative = inhibition: at the top concentration

Point of comparison: Cc1cccc(N2CCN(C(=O)c3ccc(Cl)cc3)CC2)n1, “activity change, negative = inhibition” value -21.9%. Against it:
- Cn1ccnc1N1CCN(C(=O)c2ccc(Cl)cc2)CC1 — higher, 0.78%
- O=C(c1ccc(Cl)cc1)N1CCN(c2cccc(C(F)(F)F)n2)CC1 — higher, -7.96%
- O=C(c1ccc(Cl)cc1)N1CCN(c2cnccn2)CC1 — higher, -3.7%
- COc1cccnc1N1CCN(C(=O)c2ccc(Cl)cc2)CC1 — lower, -27.1%
- O=C(c1ccccc1)N1CCN(c2ccccn2)CC1 — higher, -14.1%
- COCCC(=O)N1CCN(c2ccccn2)CC1 — higher, -18.7%
